Compound activity: PubChem, Broad Institute
Only some compounds are listed: those with a hit (about 1.2% of all), similar ones and a draw of the others.
AF4-AF9 inh: inhibitors of AF4 peptide binding to AF9, primary screen, biochemical, AlphaScreen, biotin-AF4 peptide, FLAG-AF9, single point; inhibition, % at 10 µM; 350,000 compounds, 0.47% hits; Protein AF-9 (Homo sapiens), P42568;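 active means every replicate reaching a set inhibition limit, whatever the replicate mean, cut at about 25% in these data; inconclusive means mean inhibition reaches that limit but some replicates miss it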;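 further: 0% = plate neutral control median and 100% = total signal loss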
RAD54 inh: inhibitors of human RAD54 branch migration, primary screen, biochemical, fluorescence, single point; DNA repair and recombination protein RAD54-like (Homo sapiens), Q92698; RAD54 Holliday junction branch migration, FAM/BHQ fluorescence; inhibition, % at 10.4 µM; 360,000 compounds, 0.14% hits;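 active means mean normalized replicate activity at least 40 and at least half of replicates scoring 40 or more; inconclusive means only one of the two criteria met; inactive means mean below 40 and under half of replicates reaching 40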;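 further: 0% = median of neutral control wells and 100% = median of positive control wells; inhibitors cause a drop in the FAM fluorescence signal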
CASP6 VEID inh: human caspase-6 inhibitors, primary screen, biochemical, VEID-R110 fluorescence, single point, set 2. purified caspase-6, Z-VEID-R110 cleavage fluorescence. inhibition, % at 12.5 µM. 350,000 compounds, 0.53% hits. AID 686996, 2013;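 active means mean inhibition across replicates at least about 35%, with every replicate also reaching that limit, limit read from the data; inconclusive means only one of the two criteria met; inactive means neither criterion met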;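 further: 0% = median of neutral control wells and 100% = no fluorescence left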
Target sequence (P55212 24-179 limits assumed): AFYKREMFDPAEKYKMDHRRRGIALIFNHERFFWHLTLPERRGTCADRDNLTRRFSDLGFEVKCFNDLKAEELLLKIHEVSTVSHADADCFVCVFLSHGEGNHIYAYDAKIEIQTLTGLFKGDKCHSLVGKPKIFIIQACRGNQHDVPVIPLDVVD
Target sequence (P55212 194-293 limits assumed): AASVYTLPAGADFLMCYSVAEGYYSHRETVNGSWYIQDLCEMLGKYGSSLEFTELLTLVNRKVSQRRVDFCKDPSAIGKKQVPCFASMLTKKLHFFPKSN
N-glyco inh: increase of ERlucT glycosylation luciferase signal, primary screen, N-linked glycosylation inhibitor project, D54 ERlucT cells, luminescence, set 2; reporter increase, % at 12.5 µM; D54 ERlucT glycosylation luciferase reporter, 24 h; percent of 100 nM tunicamycin response; AID 588692, 2011; 360,000 compounds, 0.23% hits;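 active means mean luciferase reporter signal, scaled so untreated is 0 and the glycosylation-blocking control 100, at or above a set limit in every replicate; inconclusive means mean reaches the limit but not every replicate does; inactive means mean below the limit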;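 further: luciferase carries N-glycosylation sites so blocking glycosylation raises the light; 0% = median of neutral control wells and 100% = median of 100 nM tunicamycin wells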
RAD52 anneal inh: RAD52 DNA annealing inhibitors, primary screen, biochemical, FRET, single point, set 2 | DNA repair protein RAD52 homolog (Homo sapiens), P43351 | recombinant RAD52 DNA annealing, FRET fluorescence | inhibition, % at 18.7 µM | 360,000 compounds, 0.46% hits;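 active means every replicate showing at least 50% inhibition; inconclusive means mean inhibition at least 50% but not in every replicate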
Target sequence (P43351 whole entry, looked up): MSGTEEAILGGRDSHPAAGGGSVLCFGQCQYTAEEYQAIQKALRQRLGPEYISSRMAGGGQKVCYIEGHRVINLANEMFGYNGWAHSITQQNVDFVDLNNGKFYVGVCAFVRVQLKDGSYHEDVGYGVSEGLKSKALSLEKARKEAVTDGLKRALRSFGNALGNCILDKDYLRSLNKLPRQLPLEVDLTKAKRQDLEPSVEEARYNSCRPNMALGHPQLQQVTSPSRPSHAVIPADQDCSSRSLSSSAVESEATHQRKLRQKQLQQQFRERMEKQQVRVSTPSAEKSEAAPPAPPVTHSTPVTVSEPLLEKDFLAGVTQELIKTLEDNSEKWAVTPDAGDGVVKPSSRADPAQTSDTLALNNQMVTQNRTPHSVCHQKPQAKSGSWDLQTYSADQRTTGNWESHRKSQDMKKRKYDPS
RAD52 DNA ctr: DNA-binding compounds via dye displacement, dose response, artefact control for RAD52 inhibitor project, biochemical, fluorescence polarization, cherry-pick. shares compounds with RAD52 anneal inh. Salmon sperm DNA/acridine orange FP displacement. AC50, µM. 1,000 compounds, 8% hits;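 active means fitted half-maximal concentration for signal loss at or below twice the highest dose tested, in every separate run, actives reach about 64 µM in these data; inconclusive means runs disagree, or flat partial signal loss, or poor fit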
CASP1 counter: human caspase-1 inhibitors, dose response, selectivity assay for caspase-6 inhibitor project, biochemical, Z-YVAD-R110 fluorescence, cherry-pick, set 2; activity change, negative = inhibition, % at 35 µM; shares compounds with CASP6 VEID inh; purified caspase-1, Z-YVAD-R110 cleavage fluorescence; 100 tested, under 10 active;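 active means compounds lowering fluorescence whose fitted half-maximal concentration is no more than twice their top tested dose; inconclusive means flat fit with 30 to 70% inhibition, or poor fit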
Numbers without * were called inactive.

How did O=c1[nH]c2ccccc2n1C1CCN(Cc2ccc(-c3[nH]c4cc5ncnc5cc4nc3-c3ccccc3)cc2)CC1 do in these assays?
AF4-AF9 inh: 4.3; CASP6 VEID inh: -3.3; RAD52 anneal inh: 53.7*; RAD52 DNA ctr: inactive

Results for COc1cc2c3cc1Oc1cc(ccc1O)C[C@@H]1c4c(cc(OC)c(O)c4Oc4ccc(cc4)C[C@H]3N(C)CC2)CCN1C ?
AF4-AF9 inh: inconclusive; RAD54 inh: 31.3; CASP6 VEID inh: -9.5; N-glyco inh: -6.1; RAD52 anneal inh: 51.8*; RAD52 DNA ctr: inactive

What do the screens show for `CN(C)C(=O)[C@H]1[C@H](CO)[C@H]2Cn3c(cccc3=O)[C@@H]1N2CC1CC1`?
AF4-AF9 inh: -5.8; RAD54 inh: -0.6; CASP6 VEID inh: 0.4; RAD52 anneal inh: -2.1

Results for O=C(NC[C@H]1CC[C@@H]2NC[C@@H]2O1)C1CCCC1 ?
AF4-AF9 inh: -4.0; CASP6 VEID inh: 2.2; RAD52 anneal inh: -2.9

How did CCCCCCCCCCCCCCCC[N+](C)(C)C do in these assays?
AF4-AF9 inh: -30.3; RAD54 inh: 44.3; CASP6 VEID inh: -136.9; N-glyco inh: -16.6; RAD52 anneal inh: 80.1*; RAD52 DNA ctr: inconclusive

How did Oc1ccc2c3c1OC1c4[nH]c5ccccc5c4C[C@@]4(O)C(C2)N(CC2CC2)CC[C@]314 (stereo partly drawn) do in these assays?
RAD54 inh: -0.6; CASP6 VEID inh: 8.6; N-glyco inh: -2.3; RAD52 anneal inh: -0.1

How did C=C1[C@@H](OC(C)=O)[C@]23C[C@@H]1[C@@H](OC(C)=O)CC2[C@]12C4C[C@H]3[C@H]1N(CC)C[C@]4(C)CC[C@@H]2O (stereo partly drawn) do in these assays?
AF4-AF9 inh: 0.3; RAD54 inh: -12.7; CASP6 VEID inh: 2.7; N-glyco inh: -2.1; RAD52 anneal inh: 78.3*; RAD52 DNA ctr: inactive

How did Fc1ccccc1CNC1CN2CCC1CC2 (stereo not drawn) do in these assays?
AF4-AF9 inh: -4.2; CASP6 VEID inh: 0.0; N-glyco inh: 2.2; RAD52 anneal inh: -5.1

Results for CCC(=O)N1[C@@H]2c3ccc(-c4ccc(F)cc4)c(=O)n3C[C@H]1[C@H](CO)[C@H]2C(=O)OC ?
AF4-AF9 inh: -1.4; RAD54 inh: 7.4; CASP6 VEID inh: 1.0; RAD52 anneal inh: 3.9

Results for CN1[C@@H]2CNc3ccccc3[C@@H]2[C@@H]1CO ?
AF4-AF9 inh: -2.0; RAD54 inh: -0.6; CASP6 VEID inh: -4.6; RAD52 anneal inh: -2.9

What do the screens show for `COc1cc2c3cc1Oc1c(OC)c(OC)cc4c1[C@H](Cc1ccc(cc1)Oc1cc(ccc1O)C[C@H]3N(C)CC2)N(C)CC4`?
AF4-AF9 inh: -21.2; RAD54 inh: 16.0; CASP6 VEID inh: -20.0; N-glyco inh: -10.6; RAD52 anneal inh: 58.5*; RAD52 DNA ctr: inactive

How did COC(=O)[C@H]1[C@H](CO)[C@H]2Cn3c(ccc(C4=CCCCC4)c3=O)[C@@H]1N2C(=O)CC1CC1 do in these assays?
AF4-AF9 inh: 1.4; RAD54 inh: -10.1; CASP6 VEID inh: 0.2; RAD52 anneal inh: -5.6

What do the screens show for `COC(=O)[C@H]1[C@H](CO)[C@H]2Cn3c(ccc(-c4cccc(OC)c4)c3=O)[C@@H]1N2C(=O)c1ccccc1F`?
AF4-AF9 inh: 2.2; RAD54 inh: -4.7; CASP6 VEID inh: -2.1; RAD52 anneal inh: 10.2

Results for COc1cc2c3cc1Oc1cc(ccc1O)C[C@@H]1c4c(cc(OC)c(O)c4Oc4cccc(c4)C[C@@H]3N(C)CC2)CC[N+]1(C)C ?
AF4-AF9 inh: 1.2; RAD54 inh: 18.6; CASP6 VEID inh: -6.2; N-glyco inh: 2.3; RAD52 anneal inh: 69.5*; RAD52 DNA ctr: inactive

Results for O=c1[nH]c2cc(Cl)ccc2n1C1CCN(Cc2ccc(-c3nc4ccccc4nc3-c3ccccc3)cc2)CC1 ?
AF4-AF9 inh: 0.1; CASP6 VEID inh: 0.5; RAD52 anneal inh: -16.7

How did Ic1ccccc1CN[C@@H]1C2CCN(CC2)[C@@H]1C(c1ccccc1)c1ccccc1 do in these assays?
AF4-AF9 inh: 9.9; RAD54 inh: 23.8; N-glyco inh: -1.5; RAD52 anneal inh: 62.2*; RAD52 DNA ctr: inactive

What do the screens show for `ClCCN1CCN(c2ccnc3cc(Cl)ccc23)CC1`?
AF4-AF9 inh: 20.7; RAD54 inh: 29.8; CASP6 VEID inh: -123.9; N-glyco inh: 6.1; RAD52 anneal inh: 68.5*; RAD52 DNA ctr: inactive

Results for C[C@]1(O)CCC2C3CC[C@H]4C[C@@H](OC(=O)[C@@H](N)CCCCN)CC[C@]4(C)C3CC[C@@]21C (stereo partly drawn) ?
AF4-AF9 inh: 14.5; RAD54 inh: 60.0*; CASP6 VEID inh: -41.8; N-glyco inh: -2.8; RAD52 anneal inh: 87.8*; RAD52 DNA ctr: inactive

Results for COC(=O)[C@@H]1[C@@H](CO)[C@@H]2Cn3c(cccc3=O)[C@H]1N2C(=O)C1CCC1 ?
AF4-AF9 inh: -1.8; RAD54 inh: -6.1; CASP6 VEID inh: 1.9; RAD52 anneal inh: -13.6

What do the screens show for `CC[N+](C)(CC)CCCCOc1ccc2c(c1)C(=O)c1cc(OCCCC[N+](C)(CC)CC)ccc1-2`?
AF4-AF9 inh: 1.2; RAD54 inh: 99.5*; CASP6 VEID inh: -38.3; N-glyco inh: 2.6; RAD52 anneal inh: 104.7*; RAD52 DNA ctr: 19.3µM*

Results for CCN1C[C@]2(COC)CC[C@H](O)[C@@]34C5C[C@H]6[C@H](O)C5[C@](O)(C[C@H]6OC)[C@@H]([C@H](OC)C23)[C@@H]14 (stereo partly drawn) ?
RAD54 inh: -0.3; N-glyco inh: 1.9

Results for CC(Cc1ccc(O)cc1)NCC(O)c1ccc(O)c(O)c1 (stereo not drawn) ?
AF4-AF9 inh: 8.4; RAD54 inh: -1.0; CASP6 VEID inh: 72.7*; N-glyco inh: 2.9; RAD52 anneal inh: -13.1; CASP1 counter: -3.9

How did COc1cc2c3c(c1OC)Oc1ccc(cc1)C[C@H]1c4c(cc(OC)c(OC)c4Oc4ccc(cc4)C[C@@H]3N(C)CC2)CCN1C do in these assays?
AF4-AF9 inh: inconclusive; RAD54 inh: -1.6; CASP6 VEID inh: -5.0; N-glyco inh: -15.5; RAD52 anneal inh: -22.6

Results for CN1CCc2cc3c(c4c2C1Cc1ccccc1-4)OCO3 (stereo not drawn) ?
AF4-AF9 inh: 6.6; RAD54 inh: 42.7; CASP6 VEID inh: 84.3*; N-glyco inh: 9.8; RAD52 anneal inh: -25.0; CASP1 counter: -0.6

How did Oc1ccc2c3c1O[C@H]1c4[nH]c5c(c4CC4(O)C(C2)N(CC2CC2)CCC314)CC1(O)[C@H]2Cc3ccc(O)c4c3[C@@]1(CCN2CC1CC1)C5O4 (stereo partly drawn) do in these assays?
CASP6 VEID inh: -5.3; RAD52 anneal inh: 83.5*; RAD52 DNA ctr: inactive

What do the screens show for `CN1[C@@H](CO)[C@@H]2c3ccccc3NC[C@@H]21`?
AF4-AF9 inh: -1.8; RAD54 inh: -4.4; CASP6 VEID inh: -0.6; RAD52 anneal inh: 12.4
